Laboratory results taken from PubChem BioAssay AID651593 (National Center for Advancing Translational Sciences (NCATS), 2012).
Hit rate of the full screen: of about 1,100 compounds, about 860 (78%) were called active. About 19% were inconclusive and are not listed. Calls follow the shape of the dose curve; as a rule, active = well fitted activation curve with a large enough effect; inconclusive = small, poorly fitted or top-dose-only effect; inactive = flat fitted curve, though single readings scatter. The set was probably picked from earlier hits. Some of the results follow.
Potency is read from the fitted curve at half-maximal effect.

Assay: qHTS of Nrf2 Activators: Hit Validation in Primary Assay; also: nearly all actives have a fitted effect of over 70% in size; as to activation: 0% is about no effect
Conditions: Nrf2/ARE reporter cell assay; Potency: activation; series mostly up to 46.1 µM; activation: at the top concentration
Text: Many diseases have some form of oxidative stress injury and ties to inflammation, causing a host of problems for the patient. The antioxidant response element (ARE) plays an important role in alleviating the harmful effects of oxidative stress. The antioxidant response element (ARE) is a transcriptional regulatory element involved in the activation of genes coding for a number of antioxidant proteins and detoxifying enzymes. These enzymes work in concert to protect tissues from oxidative insults and chemical toxicities in human hepatocytes and immune cells. The protective effects of ARE activation are primarily triggered through Nrf2 (NF-E2-related factor) binding to and activating AREs. It is known that Nrf2 controls the production of over 250 antioxidant and detoxification proteins (Hu et al., 2006), thereby protecting tissues by increasing cellular antioxidant content and suppressing inflammatory signaling pathways. The transcription factor Nrf2 is a central link between oxidative chemicals, such as phenolic antioxidants and electrophilic compounds, and the activation of ARE. Nrf2 levels are constitutively low as a consequence of its interaction with Keap1, which targets its degradation (Zipper and Mulcahy, 2002). Electrophiles react with key cysteine residues in Keap1, releasing Nrf2 and allowing its translocation to the nucleus. Once within the nucleus, Nrf2 complexes with coactivators such as p300, and binds to the AREs to induce gene transcription of cytoprotective enzymes, resulting in the prevention of toxicity. Activation of Nrf2 protects tissues by increasing cellular antioxidant content and suppressing inflammatory signaling pathways. Identifying novel and potent Nrf2 activators by using the AREc32 cell line to detect ARE activation by small molecules will lead to the identification and development of probes to study protective pathways in multiple tissues. These specific probes are essential to study the ARE pathway, and eventually to determine whether this pathway does activate genes that could protect against a host of diseases, including cardiovascular diseases, obesity, diabetes, Alzheimer's, and Parkinson's disease.
This project's aim is to identify novel and potent Nrf2 activators by using the AREc32 cell line to detect ARE activation by small molecules, which will lead to the identification and development of probes to study the ARE pathway.
NIH Chemical Genomics Center [NCGC]
NIH Molecular Libraries Probe Centers Network [MLPCN]
Assay Submitter (PI): Curtis Klaassen, University of Kansas Medical Center
Quantification of ARE activation after compound treatment was measured by the Steady-Glo Luciferase (R) assay system (Promega) in AREc32_fluc stable cells. The Steady-Glo reagent acts by cell lysis and generation of a luminescent signal proportional to ARE activation, through the luciferase reporter in the AREc32 stable cell line. AREc32_fluc cells were harvested from T225 flask and resuspended in phenol red free OPTI-MEM medium with 5% FBS. Then 5 microL of 200,000 cells/mL resuspended cells were dispensed into each well of white, solid bottom, 1536-well tissue culture-treated plates using a Multidrop Combi dispenser. After overnight culture at 37 degrees C with 5% CO2, a total of 23 nL of compounds at 5 selected concentrations from the MLSMR/Sytravon or positive control (40 uM stock of CDDO-IM and 2 mM of tBHQ) in DMSO was transferred to each well of the assay plate using a pintool (Kalypsys, San Diego, CA), and the plates were further incubated at 37 degrees C with 5% CO2 for 24 hours. After that, 2 microL of Steady Glo luminescent substrate mix (Promega) was added to each well. The plate was incubated at room temperature for 30 minutes. The plates were measured on a ViewLux plate reader (PerkinElmer) with clear filter.
For c1ccc(-c2cnc(-c3ccccc3)nn2)cc1, the Potency was 13 µM (active). With S=c1[nH]nc(COc2ccccc2)n1/N=C/C(Cl)=C/c1ccccc1 the Potency was 4.61 µM (active). With O=C(/C=C/c1ccccc1)Nc1ncn[nH]1 the Potency was 3.66 µM (active). With FC(F)(F)c1cc(-c2ccco2)nc(-n2nnc3ccccc32)n1 the Potency was 2.59 µM (active). In the case of O=C(N/N=C\C=C\c1ccco1)c1cc(-c2ccc3ccccc3c2)n[nH]1, the Potency is reported as 8.2 µM (active). With CCn1c(NC(=O)c2ccccc2)nc2ccccc21 the Potency was 3.66 µM (active). For O=C(/C(C=Nc1ccc(F)cc1)=C(/O)c1ccco1)C(F)(F)F, the Potency was 20.6 µM (active). In the case of C/C(=N\NC(=O)c1cccc(S(=O)(=O)Nc2cccc(Cl)c2)c1)c1cccs1, the “activation” value is reported as 29.6% (inactive). With Cc1ccc(NC(=O)c2cc(=O)c3ccccc3o2)cc1 the Potency was 20.6 µM (active). With Cc1nnc(NC(=O)/C=C/c2ccco2)s1 the Potency was 8.2 µM (active). In the case of N/C(=N\OC(=O)/C=C/c1ccccc1)c1cccnc1, the Potency is reported as 20.6 µM (active). For O=[N+]([O-])c1cncc([N+](=O)[O-])c1Nc1cccc(O)c1, the Potency was 14.6 µM (active). For O=C1NC(=Nc2ccccc2)S/C1=C\C=C\c1ccco1, the Potency was 2.31 µM (active). In the case of Cc1cc(O)cc2c1C(=O)/C(=C/c1ccco1)O2, the Potency is reported as 1.84 µM (active). In the case of c1ccc(Cn2ncc3c(NCc4ccco4)ncnc32)cc1, the Potency is reported as 2.06 µM (active). For CC(=O)c1sc(Nc2ccccc2)nc1C, the Potency was 18.4 µM (active). For CCOc1ncccc1C(=O)NNC(=O)c1ccc(NS(=O)(=O)c2cccs2)cc1, the Potency was 2.59 µM (active). In the case of CSc1ccc(C2NN=C(c3ccccc3)S2)cc1 (stereo not drawn), the Potency is reported as 2.31 µM (active). For O=C(Nc1ccccn1)c1ccc(Cl)c([N+](=O)[O-])c1, the Potency was 18.4 µM (active). With COc1ccc(Cl)cc1NC(=O)C1COc2ccccc2O1 (stereo not drawn) the Potency was 2.91 µM (active). For Cc1csc(NC(=O)/C=C/c2ccco2)n1, the Potency was 4.11 µM (active). For Cc1ccc(S(=O)(=O)CCSC(=N)N)cc1, the Potency was 18.4 µM (active). For O=C(CSc1ncnc2c1oc1ccccc12)NCc1ccco1, the Potency was 13 µM (active). For O=[N+]([O-])c1ccc(/C=C/c2ccc3cccc([N+](=O)[O-])c3n2)cc1, the Potency was 0.731 µM (active). In the case of COc1ccccc1C(=O)NCc1nc2cccnc2n1Cc1ccc(F)cc1, the Potency is reported as 2.91 µM (active). With O=C(NC(=S)Nc1ccc(Cl)cn1)c1cccs1 the Potency was 2.91 µM (active). With Cc1cccc(C)c1OCC(=O)N/N=C/C=C/c1ccco1 the Potency was 0.517 µM (active). With O=C(Nc1cccc([N+](=O)[O-])c1)c1[nH]ncc1Cl the Potency was 5.8 µM (active). In the case of COCCN(C(=O)COC(=O)/C=C/c1ccccc1Cl)c1c(N)n(Cc2ccccc2)c(=O)[nH]c1=O, the Potency is reported as 11.6 µM (active). With O=C(Nc1ccccc1F)c1ccc(-c2cccc([N+](=O)[O-])c2)o1 the Potency was 2.31 µM (active). With Cn1nc(C(=O)Nc2c(-c3ccccc3)nc3sccn23)c2ccccc2c1=O the Potency was 9.2 µM (active). In the case of FC(F)(F)c1cc(-c2cccs2)nc(-n2cc(Br)cn2)n1, the Potency is reported as 1.3 µM (active). With c1cncc(-c2noc(-c3cccc4ccccc34)n2)c1 the Potency was 1.16 µM (active). For COc1cc(-c2noc(-c3cccs3)n2)cc(OC)c1OC, the Potency was 13 µM (active). For O=C1N/C(=C\c2ccsc2)C(=O)N1Cc1ccc(F)cc1, the Potency was 1.64 µM (active). With Cc1ccc(S(=O)(=O)c2cc3ccccc3oc2=O)cc1 the Potency was 8.2 µM (active). In the case of N#CC(=C1C=CC(=NO)C(Cl)=C1)c1ccccc1, the Potency is reported as 5.17 µM (active). For O=C(/C=C/c1ccccc1Cl)Nn1cnc2ccccc2c1=O, the Potency was 2.91 µM (active). For COC(=O)c1sccc1NC(=O)c1ccccc1F, the Potency was 18.4 µM (active). For O=C(Nc1ncnc2sc3c(c12)CCC3)c1ccco1, the Potency was 0.291 µM (active). For Cc1cc(NC(=O)c2ccccc2F)nc2c1c(=O)oc1ccccc12, the Potency was 0.58 µM (active). For C(=N/n1c2ccccc2c2ccccc21)/c1ccco1, the Potency was 2.31 µM (active). With COc1ccccc1Cc1c(-c2ccco2)nc2ccc(Cl)cn12 the Potency was 16.4 µM (active). In the case of O=C1N/C(=N\N=C\c2ccco2)SC1Cc1ccccc1[N+](=O)[O-] (stereo not drawn), the Potency is reported as 2.06 µM (active). With Cc1ccc2ccc(C3C(=O)c4ccccc4C3=O)nc2c1 the Potency was 1.64 µM (active). With COc1cc(/C=C/c2ccc3cccc(O)c3n2)cc(OC)c1OC the “activation” value was 25.9% (inactive). In the case of O=C(NNC(=O)c1nc(Cl)ccc1Cl)c1ccc(F)cc1, the Potency is reported as 11.6 µM (active). For CCn1c(NC(=O)c2cccs2)nc2ccccc21, the Potency was 5.17 µM (active). In the case of COc1c(Cl)cc(C(=O)NCc2ccco2)cc1Cl, the Potency is reported as 14.6 µM (active). For O=C(CN1CCS(=O)(=O)CC1)N/N=C/c1cccc(C(F)(F)F)c1, the Potency was 2.31 µM (active). In the case of Nc1nonc1N/N=C/c1c(O)ccc2ccccc12, the Potency is reported as 6.51 µM (active). In the case of C(=N\Nc1nc2ccccc2[nH]1)/c1c[nH]c2ccccc12, the Potency is reported as 16.4 µM (active). In the case of O=C(c1ccc(S(=O)(=O)Cc2cc(F)ccc2F)c([N+](=O)[O-])c1)N1CCCC1, the Potency is reported as 7.31 µM (active). With O=C(CSc1nccc(-c2cccs2)n1)Nc1ccc(F)c(Cl)c1 the Potency was 20.6 µM (active). With Cc1ccc(O)c(NC(=O)c2cc([N+](=O)[O-])ccc2Cl)c1 the Potency was 2.91 µM (active). In the case of O=C(N/N=C/c1ccc(-c2cccc([N+](=O)[O-])c2)o1)c1cccs1, the Potency is reported as 2.06 µM (active). In the case of COc1ccccc1CNC(=O)COC(=O)c1cc(-c2ccco2)nc2ccccc12, the Potency is reported as 9.2 µM (active). In the case of O=C(Nc1cc(Cl)ccc1-n1cncn1)c1ccco1, the Potency is reported as 10.3 µM (active). For c1ccc(-c2nnc(-c3ccccc3)o2)cc1, the Potency was 6.51 µM (active). In the case of O=C(CSc1ncnc2c1oc1ccccc12)c1cccs1, the Potency is reported as 5.17 µM (active). For O=C(CCCCCCC(=O)Nc1ccccc1)NO, the Potency was 2.31 µM (active). In the case of O=c1c2ccccc2oc2ccc(-c3ccc4cc[nH]c4c3)cc12, the Potency is reported as 3.66 µM (active). For CN(N=Cc1ccccc1O)c1ccc2ccccc2n1, the Potency was 2.91 µM (active).
